{"source": "the supplement of paper PMC6089552", "test_system": "A673/TR/shEF", "assay": "cell viability (LOESS-normalised, relative to median of negative controls) (log2 ratio); higher = more viable cells (less compound effect), active = hit call of the paper (over 3 MAD below the median)", "details": "treatment time: 72 h", "in_short": "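A673/TR/shEF Ewing sarcoma cells (1,500 per well, 384-well plates) were grown with or without doxycycline to induce EWS-FLI1 shRNA knockdown, starting 24 h before compounds. Library compounds at two or more concentrations, with DMSO controls, were added for three days. Cell viability was read by CellTiter-Glo luminescence on an Envision reader, then LOESS-corrected per plate, divided by the median of negative controls and log2-transformed. Hits were wells at least three median absolute deviations from the median of all screened wells.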", "key": {"[1]": {"details": "0.25 µM, library screen: screen1, EWS-FLI1 expression: high (no doxycycline)"}, "[2]": {"details": "0.25 µM, library screen: screen1, EWS-FLI1 expression: low (doxycycline-induced shRNA knockdown)"}, "[3]": {"details": "2.5 µM, library screen: screen1, EWS-FLI1 expression: high (no doxycycline)"}, "[4]": {"details": "2.5 µM, library screen: screen1, EWS-FLI1 expression: low (doxycycline-induced shRNA knockdown)"}, "[5]": {"details": "0.25 µM, library screen: screen2, EWS-FLI1 expression: high (no doxycycline)"}, "[6]": {"details": "0.25 µM, library screen: screen2, EWS-FLI1 expression: low (doxycycline-induced shRNA knockdown)"}, "[7]": {"details": "2.5 µM, library screen: screen2, EWS-FLI1 expression: high (no doxycycline)"}, "[8]": {"details": "2.5 µM, library screen: screen2, EWS-FLI1 expression: low (doxycycline-induced shRNA knockdown)"}}, "note": "Hit rate of the full screen: of about 3,200 compounds, about 300 (9.4%) showed activity. Many of the other results were omitted from the sample, so actives are more common in it than they were."}
{"smiles": "CNC(=O)O/N=C/C(C)(C)SC", "values": [{"measurement": "cell viability (log2)", "setting": "[1]", "value": "0.0387 (inactive)"}, {"measurement": "cell viability (log2)", "setting": "[2]", "value": "0.0491 (inactive)"}, {"measurement": "cell viability (log2)", "setting": "[3]", "value": "0.106 (inactive)"}, {"measurement": "cell viability (log2)", "setting": "[4]", "value": "0.0724 (inactive)"}]}
{"smiles": "C[C@@H]1OC(=O)[C@H]2C[C@H]3CCCC[C@@H]3[C@@H](/C=C/[C@@H]3CCC[C@@H](C)N3C)[C@@H]12", "values": [{"measurement": "cell viability (log2)", "setting": "[5]", "value": "0.0803 (inactive)"}, {"measurement": "cell viability (log2)", "setting": "[6]", "value": "0.0731 (inactive)"}, {"measurement": "cell viability (log2)", "setting": "[7]", "value": "0.143 (inactive)"}, {"measurement": "cell viability (log2)", "setting": "[8]", "value": "0.0419 (inactive)"}]}
{"smiles": "c1cncc(C2CCCCN2)c1", "note": "(configuration not stated)", "values": [{"measurement": "cell viability (log2)", "setting": "[1]", "value": "0.0408 (inactive)"}, {"measurement": "cell viability (log2)", "setting": "[2]", "value": "-0.0074 (inactive)"}, {"measurement": "cell viability (log2)", "setting": "[3]", "value": "0.145 (inactive)"}, {"measurement": "cell viability (log2)", "setting": "[4]", "value": "0.0957 (inactive)"}]}
{"smiles": "CC(C)=CCC[C@]1(C)C=Cc2c(O)c3c(c(CC=C(C)C)c2O1)O[C@]12C(=C[C@@H]4C[C@H]1C(C)(C)O[C@@]2(C/C=C(/C)C(=O)O)C4=O)C3=O", "values": [{"measurement": "cell viability (log2)", "setting": "[1]", "value": "-0.0514 (inactive)"}, {"measurement": "cell viability (log2)", "setting": "[2]", "value": "0.129 (inactive)"}, {"measurement": "cell viability (log2)", "setting": "[3]", "value": "-1.16 (active)"}, {"measurement": "cell viability (log2)", "setting": "[4]", "value": "-0.0142 (inactive)"}]}
{"smiles": "CC(C)=CCCC1(C)C=Cc2c(O)c3c(c(CC=C(C)C)c2O1)OC12C(CC4CC1C(C)(C)OC2(C/C=C(/C)C(=O)O)C4O)C3=O", "note": "(configuration not stated)", "values": [{"measurement": "cell viability (log2)", "setting": "[1]", "value": "0.0661 (inactive)"}, {"measurement": "cell viability (log2)", "setting": "[2]", "value": "0.00238 (inactive)"}, {"measurement": "cell viability (log2)", "setting": "[3]", "value": "0.127 (inactive)"}, {"measurement": "cell viability (log2)", "setting": "[4]", "value": "0.0888 (inactive)"}]}
{"smiles": "CC(=O)Oc1c2c(c(CC=C(C)C)c3c1C(=O)C1=C[C@@H]4CC5C(C)(C)OC(C/C=C(\\C)C(=O)O)(C4=O)[C@@]15O3)OC(C)(CCC=C(C)C)C=C2", "note": "(some centres not stated)", "values": [{"measurement": "cell viability (log2)", "setting": "[1]", "value": "0.0664 (inactive)"}, {"measurement": "cell viability (log2)", "setting": "[2]", "value": "0.0597 (inactive)"}, {"measurement": "cell viability (log2)", "setting": "[3]", "value": "-0.0173 (inactive)"}, {"measurement": "cell viability (log2)", "setting": "[4]", "value": "0.269 (inactive)"}]}
{"smiles": "COC(=O)/C(C)=C\\CC12OC(C)(C)C3CC(C=C4C(=O)c5c(OC)c6c(c(CC=C(C)C)c5OC431)OC(C)(CCC=C(C)C)C=C6)C2=O", "note": "(configuration not stated)", "values": [{"measurement": "cell viability (log2)", "setting": "[1]", "value": "0.0497 (inactive)"}, {"measurement": "cell viability (log2)", "setting": "[2]", "value": "0.135 (inactive)"}, {"measurement": "cell viability (log2)", "setting": "[3]", "value": "-4.2 (active)"}, {"measurement": "cell viability (log2)", "setting": "[4]", "value": "-3.74 (active)"}]}
{"smiles": "CC(C)=CCCC1(C)C=Cc2c(O)c3c(c(CC=C(C)C)c2O1)OC12C(=CC4CC1C(C)(C)OC2(CC=C(C)C(=O)O)C4O)C3=O", "note": "(configuration not stated)", "values": [{"measurement": "cell viability (log2)", "setting": "[1]", "value": "0.1 (inactive)"}, {"measurement": "cell viability (log2)", "setting": "[2]", "value": "0.0956 (inactive)"}, {"measurement": "cell viability (log2)", "setting": "[3]", "value": "-0.137 (active)"}, {"measurement": "cell viability (log2)", "setting": "[4]", "value": 0.307}]}
{"smiles": "COc1cccc(CN2CCN(Cc3ccccc3OC)CC2)c1", "values": [{"measurement": "cell viability (log2)", "setting": "[1]", "value": "0.108 (inactive)"}, {"measurement": "cell viability (log2)", "setting": "[2]", "value": "0.0202 (inactive)"}, {"measurement": "cell viability (log2)", "setting": "[3]", "value": "0.149 (inactive)"}, {"measurement": "cell viability (log2)", "setting": "[4]", "value": "-0.0141 (inactive)"}]}
{"smiles": "COc1cc2c(cc1-c1cc3cc4ccoc4cc3oc1=O)OCO2", "values": [{"measurement": "cell viability (log2)", "setting": "[1]", "value": "0.0215 (inactive)"}, {"measurement": "cell viability (log2)", "setting": "[2]", "value": "-0.011 (inactive)"}, {"measurement": "cell viability (log2)", "setting": "[3]", "value": "0.0285 (inactive)"}, {"measurement": "cell viability (log2)", "setting": "[4]", "value": "0.107 (inactive)"}]}
{"smiles": "CN1[C@H]2CC(OC(=O)C(CO)c3ccccc3)C[C@H]1[C@H]1O[C@H]12", "note": "(some centres not stated)", "values": [{"measurement": "cell viability (log2)", "setting": "0.103 µM, library screen: screen3, EWS-FLI1 expression: high (no doxycycline)", "value": "0.0178 (inactive)"}, {"measurement": "cell viability (log2)", "setting": "0.103 µM, library screen: screen3, EWS-FLI1 expression: low (doxycycline-induced shRNA knockdown)", "value": "0.0286 (inactive)"}, {"measurement": "cell viability (log2)", "setting": "[1]", "value": "0.0614 (inactive)"}, {"measurement": "cell viability (log2)", "setting": "[2]", "value": "0.0379 (inactive)"}, {"measurement": "cell viability (log2)", "setting": "[5]", "value": "0.0402 (inactive)"}, {"measurement": "cell viability (log2)", "setting": "[6]", "value": "0.0538 (inactive)"}, {"measurement": "cell viability (log2)", "setting": "0.308 µM, library screen: screen3, EWS-FLI1 expression: high (no doxycycline)", "value": "0.0468 (inactive)"}, {"measurement": "cell viability (log2)", "setting": "0.308 µM, library screen: screen3, EWS-FLI1 expression: low (doxycycline-induced shRNA knockdown)", "value": "0.0486 (inactive)"}, {"measurement": "cell viability (log2)", "setting": "0.926 µM, library screen: screen3, EWS-FLI1 expression: high (no doxycycline)", "value": "0.057 (inactive)"}, {"measurement": "cell viability (log2)", "setting": "0.926 µM, library screen: screen3, EWS-FLI1 expression: low (doxycycline-induced shRNA knockdown)", "value": "0.0457 (inactive)"}, {"measurement": "cell viability (log2)", "setting": "[3]", "value": "0.101 (inactive)"}, {"measurement": "cell viability (log2)", "setting": "[4]", "value": "0.113 (inactive)"}, {"measurement": "cell viability (log2)", "setting": "[7]", "value": "0.0967 (inactive)"}, {"measurement": "cell viability (log2)", "setting": "[8]", "value": "0.105 (inactive)"}, {"measurement": "cell viability (log2)", "setting": "2.8 µM, library screen: screen3, EWS-FLI1 expression: high (no doxycycline)", "value": "0.00477 (inactive)"}, {"measurement": "cell viability (log2)", "setting": "2.8 µM, library screen: screen3, EWS-FLI1 expression: low (doxycycline-induced shRNA knockdown)", "value": "0.0597 (inactive)"}, {"measurement": "cell viability (log2)", "setting": "8.3 µM, library screen: screen3, EWS-FLI1 expression: high (no doxycycline)", "value": "0.0173 (inactive)"}, {"measurement": "cell viability (log2)", "setting": "8.3 µM, library screen: screen3, EWS-FLI1 expression: low (doxycycline-induced shRNA knockdown)", "value": "0.0298 (inactive)"}, {"measurement": "cell viability (log2)", "setting": "25 µM, library screen: screen3, EWS-FLI1 expression: high (no doxycycline)", "value": "-0.0119 (inactive)"}, {"measurement": "cell viability (log2)", "setting": "25 µM, library screen: screen3, EWS-FLI1 expression: low (doxycycline-induced shRNA knockdown)", "value": "0.114 (inactive)"}]}
{"smiles": "CCNc1nc(Cl)nc(NCC)n1", "values": [{"measurement": "cell viability (log2)", "setting": "[1]", "value": "0.0934 (inactive)"}, {"measurement": "cell viability (log2)", "setting": "[2]", "value": "-0.0122 (inactive)"}, {"measurement": "cell viability (log2)", "setting": "[3]", "value": "0.0949 (inactive)"}, {"measurement": "cell viability (log2)", "setting": "[4]", "value": "0.0079 (inactive)"}]}
{"smiles": "c1ccc2c(c1)sc1ccccc12", "values": [{"measurement": "cell viability (log2)", "setting": "[1]", "value": "0.0739 (inactive)"}, {"measurement": "cell viability (log2)", "setting": "[2]", "value": "0.0613 (inactive)"}, {"measurement": "cell viability (log2)", "setting": "[3]", "value": "0.158 (inactive)"}, {"measurement": "cell viability (log2)", "setting": "[4]", "value": "0.198 (inactive)"}]}
{"smiles": "CCOP(=S)(OCC)SCSP(=S)(OCC)OCC", "values": [{"measurement": "cell viability (log2)", "setting": "[1]", "value": "0.0176 (inactive)"}, {"measurement": "cell viability (log2)", "setting": "[2]", "value": "0.0157 (inactive)"}, {"measurement": "cell viability (log2)", "setting": "[3]", "value": "0.0447 (inactive)"}, {"measurement": "cell viability (log2)", "setting": "[4]", "value": "0.0694 (inactive)"}]}
